# Lassa entry inh: inhibitors of Lassa virus binding or cell entry; Lassa virus pseudotype entry inhibition, cell reporter; Potency, µM (series often up to 37.9 µM), for inactives: at the highest dose activity change, negative = inhibition, usual class: inhibitors; 300,000 compounds, 1.2% hits; AID 540256; calls by dose curve; tested in HEK293 cells; note: potency is the fitted concentration of half-maximal effect; nearly all actives have a fitted effect of over 50% in size
# FMDV antiviral: antivirals against foot and mouth disease virus | FMDV antiviral cell-based qHTS | Potency, µM (top dose mostly 57.9 µM), without a hit: at the top dose activity change, negative = inhibition, most hits filed as inhibitors | 410,000 compounds, 1.2% hits; calls by dose curve; tested in HEK293T cells; note: read-out not given here; potency is the fitted concentration of half-maximal effect; nearly all actives have a fitted effect of over 45% in size
# HCV inh: inhibitors of hepatitis C virus infection. 340,000 compounds, 3.4% hits. Huh7.5.1 HCVcc-Cre infection, luciferase reporter, 44 h. Potency, µM (top dose mostly 41.8 µM), for the others: at the top dose activity change, negative = inhibition, actives largely listed as inhibitors. AID 651820; active = well fitted inhibition curve with a large enough effect; inconclusive = small, poorly fitted or top-dose-only effect, or another doubt; inactive = no such curve, though single readings can be large or run the other way; note: potency is the fitted concentration of half-maximal effect
#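 Reporter virus HCVcc-Cre (~0.5 moi) infects cells exposed to compound; seeding density 1,000 cells/well with 4 h settling beforehand. Luminescence, 15 sec read, taken 44 h post-infection following a 15 min RT substrate incubation.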
# HCMV antiviral: inhibitors of human cytomegalovirus. HFF cells, HCMV-luciferase reporter, 72 h; active compounds read low. activity change, negative = inhibition, % at 57.5 µM. 410,000 compounds, 4.5% hits; in the data active = activity change below about -60%; inconclusive = no clear call, values can overlap the other calls; inactive = above about -39%
#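 Luciferase read-out from HCMV-luciferase-infected HFFs (MOI 1 PFU/cell) 72 h post infection at 37C; compounds added after 16 h cell attachment; activity normalized between buffer-only basal and Salinomycin (10uM) inhibitor controls.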
# Marburg entry inh: blocks Marburg virus binding to or entry into cells; Marburg virus pseudotyped entry inhibition, cell reporter; Potency, µM (highest dose often 37.8 µM), for inactives: top-dose activity change, negative = inhibition, hits mostly inhibitors; 300,000 compounds, 1.8% hits; AID 540276; calls by dose curve; tested in HEK293 cells; note: potency is the fitted concentration of half-maximal effect
# An asterisk follows results filed as active; ? = inconclusive; / = no result given; [ ] = another dose, or the depositor's remark. The list is not random: actives were taken first. Their share in the collection is about 7.9%. % is set by controls: 0 for no effect and ±100 for the full control effect.
SMILES,Lassa entry inh,FMDV antiviral,HCV inh,HCMV antiviral,Marburg entry inh
Cc1ccccc1OCCCC(=O)Nc1nccs1,-5%,/,11µM*,?,-1%
C[C@@H](NC(=O)c1nc[nH]c1C(=O)NCCCCCNC(=O)OC(C)(C)C)c1ccccc1,/,-9%,?,1,/
Cc1nc2ccccc2n1CCc1nc2c3ccccc3nc(SCc3ccc(C#N)cc3)n2n1,19%[46.1 µM],-20%,/,9,/
COc1ccccc1/C=C/C(=O)Nc1cccc(S(=O)(=O)N2CCOCC2)c1,2%,-7%,?,-14,-8%
CCCC[C@@H](C)C[C@@H](C)C(=O)N(C)[C@@H](CC(C)C)C(=O)N[C@H](C(=O)N(C)[C@H](C(=O)N1C[C@@H](O)C[C@H]1C(=O)N1C(=O)C=C[C@@H]1C)C(C)C)C(C)OC(C)=O (some centres not stated),/,?,4µM*,/,/
O=C(Cc1nc2ccccc2[nH]1)N1CCC(n2c(C3CCC3)nc3cccnc32)CC1,/,32%,/,/,/
COc1ccccc1CNc1cc(-c2ccccc2Cl)ncn1,/,-8%,/,/,/
COc1ccc(N(Cc2cccs2)C(=O)COc2cc(C)c(Cl)c(C)c2)cc1,-10%[46.1 µM],?,/,-99*,?
CC1CCN(C(=O)COc2ccc(Nc3ccccc3)cc2)CC1,-5%,-12%,-7%,-74*,?
Cc1ncc2c(c1CNS(=O)(=O)c1cccs1)CCN(C(=O)/C=C/c1ccc(F)cc1F)C2,/,4%,/,/,/
Cc1ccc2nc(Cl)c3cc(C(=O)NCCCN4CCC(C)CC4)sc3c2c1,?,-13%,/,5,6%[46.1 µM]
CC(C)N(C(=O)[C@H]1CC(CC(=O)NCCCN(C)C)C(=O)N2CCc3c([nH]c4ccccc34)[C@]12C)C(C)C (some centres not stated),/,-23%,-13%,-14,/
COc1cccc(N2CCN(Cc3nc4scc(-c5ccccc5)c4c(=O)[nH]3)CC2)c1,?,?,13µM*,-61*,?
O=C(N/N=C/c1ccccc1Cl)c1[nH]c2ccc(Br)cc2c1-c1ccccc1,?,-19%,4µM*,-18,2.5µM*
CCCN1CCN(CCCNC(=O)c2ccc3c(c2)sc2nc(-c4ccc(OC)cc4)cn23)CC1,26%[46.1 µM],13%,/,/,/
Cc1sc2ncnc(N3CCC(C(=O)NNC(=O)COc4ccccc4Cl)CC3)c2c1C,5%,35µM*,?,-33,?
CCC(C)c1ccccc1NC(=O)CN1CCN(C/C=C/c2ccccc2)CC1 (configuration not stated),-15%,-23%,-12%,20,?
CCC(=O)N[C@@H]1c2ccccc2C2(CCN(Cc3ccccn3)CC2)[C@H]1OC,/,-15%,/,/,/
COc1ccc(NC(=O)C(=O)c2cn(CC(=O)N3CCCC3)c3ccccc23)c(OC)c1,/,36%,-18%,/,/
CCc1ccc(OC)c(S(=O)(=O)Nc2ccc(Cc3ccncc3)cc2)c1,13µM*,19%,8.9µM*,-75*,?
COc1ccc2c(CNCc3ccc(Cl)cc3)c(C(=O)O)n(Cc3ccccc3C)c2c1,26%[46.1 µM],5%,/,?,/
Cc1ccc(NC(=O)c2ccc(C)c(S(=O)(=O)N3CCCCCC3)c2)cc1,?,-18%,/,?,/
COC(=O)c1ccccc1NC(=O)CN1CCC(n2nnc3cc(C(F)(F)F)ccc32)CC1,-2%,0%,-19%,-14,-25%
COc1ccc2c(c1OC)C(=O)OC2N1C(=O)CC[C@H]1C(=O)NCC1CCCO1 (some centres not stated),/,-14%,0.56µM*,1,/
COc1ccc(OC)c(Nc2nc(NCc3ccco3)c3ccccc3n2)c1,-9%[46.1 µM],?,11µM*,?,13µM*
SMILES,Lassa entry inh,FMDV antiviral,HCV inh,HCMV antiviral,Marburg entry inh
O=c1[nH]c(CN2CCN(c3ccccc3O)CC2)nc2scc(-c3ccccc3Cl)c12,/,?,13µM*,0,/
O=C(COC(=O)c1ccc(F)c([N+](=O)[O-])c1)NC(=O)NCc1ccccc1,?,32µM*,?,-12,?
COc1ccc(CN2CCN(C(=O)CCC(=O)Nc3nnc(CC(C)C)s3)CC2)cc1F,/,?,?,-65*,/
Cc1ccccc1Nc1cc(C(=O)NC2CCC(C)CC2)c2ccccc2n1 (configuration not stated),21%[46.1 µM],43%,/,-78*,?
Cc1ccc(Cl)cc1S(=O)(=O)N1CCC(C(=O)NC2CCN(Cc3ccccc3)CC2)CC1,-12%[46.1 µM],-14%,?,-72*,?
COC(=O)c1cccc(NC(=S)NCCC2=CCCCC2)c1,?,-13%,13µM*,?,-24%
COc1cc([N+](=O)[O-])ccc1NC(=O)CN(C)C,-2%,/,?,31,7%
Cc1ccc(C(c2nnnn2Cc2cccs2)N2CCN(Cc3ccc4c(c3)OCO4)CC2)cc1 (configuration not stated),11µM*,16%,?,2,?
Cc1cc(N2CCN(S(=O)(=O)c3ccc(Cl)cc3)CC2)c2ccccc2n1,16µM*,/,11µM*,-87*,?
COc1ccc(CCN(C)Cc2nc(Cc3ccc(OC)c(OC)c3)no2)cc1OC,/,?,?,-12,/
COc1ccc(NC(=O)CSc2c3c(nc4ccc(Cl)cc24)CCCC3)cc1Cl,8%[46.1 µM],?,/,-80*,-4%[46.1 µM]
Cc1nn(-c2ccccc2)c(Cl)c1CN(C(=O)CCl)c1cccc2ccccc12,?,28µM*,?,-99*,?
CN(C)C(=O)c1ccc(-c2ccc3ncnc(N(C)Cc4ccco4)c3c2)cc1,/,-1%,/,/,/
CC(=O)c1cccc(NC(=O)CCc2c(C)nc3c(c(C)nn3-c3ccccc3)c2C)c1,?,?,/,-12,6%[46.1 µM]
CCC(C)Oc1ccc(/C=C/c2[nH]c(=O)[nH]c(=O)c2[N+](=O)[O-])cc1OC (configuration not stated),-10%[46.1 µM],32µM*,24%,?,?
O=C1NC(=O)C(=Cc2ccc(-c3ccc(S(=O)(=O)N4CCOCC4)cc3)o2)C(=O)N1,/,?,26%,19,/
Cc1ccc(NC(=O)c2c(C)oc3ccc(O)c(CN4CCOCC4)c23)c(C)c1,-13%[46.1 µM],-20%,/,10,8%[46.1 µM]
COc1c(C)cc(Br)cc1C(=O)Nc1ccccc1N1CCN(C(=O)c2ccccc2)CC1,?,0%,?,-11,-17%[46.1 µM]
O=C(Nc1ccc2oc(-c3ccccc3)nc2c1)c1ccc2c(c1)OCCO2,-2%,?,10µM*,?,?
Cc1nc(N2CCN(C(=O)c3ccco3)CC2)c2c3c(sc2n1)CCCC3,-56%,/,2.8µM*,-25,?
O=C1NC(Cc2ccccc2)c2nc3cc(Cl)ccc3c(=O)n2-c2ccccc21 (configuration not stated),/,/,3.5µM*,7,/
CCOc1cccc(N)c1,/,-24%,-6%,/,/
CCCCCC(=O)/C=C/C=C\CCCCCCCC(=O)O,/,-5%[0.463 µM],/,/,/
O=C(Nc1ccccc1)c1ccc2nc(-c3ccco3)c(-c3ccco3)nc2c1,?,-23%,8.9µM*,1,-23%
COC(=O)C1=CN(c2ccc(OC)cc2)C=C(C(=O)OC)C1c1cc(OC)c(OC)cc1OC,0.63µM*,-14%,-14%,54,-9%
Cc1cc(C)n(-c2ccc(C(=O)N3CCc4c(cnc(C)c4CNC(=O)c4ccccc4F)C3)cc2)n1,/,-11%,/,/,/
COc1ccc(S(=O)(=O)NCc2ccc3c(c2)CCN3C(=O)c2ccccc2)cc1OC,-26%[46.1 µM],-13%,/,-19,/

# Screening data (PubChem)
